Unmarked numbers belong to inactive results. Activity calls are given as the source filed them. Calls follow the shape of the dose curve; as a rule, active = well fitted activation curve with a large enough effect; inconclusive = small, poorly fitted or top-dose-only effect; inactive = no such curve, though single readings can be large or run the other way.
Potency is read from the fitted curve at half-maximal effect.

The nature of the assay: Confirmatory qHTS for Identification of Small Molecule Activators of Huntingtin-Antisense Promoter Activity. The following applies: HEK293 HTT-AS promoter firefly luciferase reporter, 24 h; series mostly up to 57.5 µM; activity change, positive = activation: at the top concentration. In short, it runs like this:
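Plated reporter HEK293 cells (24 h) received library compounds at up to 57.5 uM final or 50 uM PTC124, incubated 24 h at 37C; firefly luciferase luminescence was then recorded with Dual-Glo reagent.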
Regarding `O=C(NCc1ccccc1)c1cc2ccc3cccnc3c2[nH]1`, the Potency is 2.13 µM (active).

`COc1ccc(C2=CC(c3ccc(F)cc3)n3ncc(C(=O)Nc4ccc(C)cc4)c3N2)cc1` (stereo not given): the “activity change, positive = activation” value is -18.3%.

On to `Cc1ccc(C)c(NC(=O)C(=O)NCC(c2cccnc2)N2CCN(c3ccc(F)cc3)CC2)c1` (stereo not given), for which the “activity change, positive = activation” value is -47.4%.

Regarding `Cc1ccccc1Cc1c(C)nc2c(-c3ccccc3)c(C)[nH]n2c1=O`, the “activity change, positive = activation” value is -38.5%.

Consider `CCCCN1C(C(=O)c2ccccc2)=C(OC(=O)CC)c2ccccc2S1(=O)=O`, for which the “activity change, positive = activation” value was -43.1%.

As to `COc1cc(NC(=O)c2cnc3c(-c4ccc(F)cc4)c(C)nn3c2C)cc(OC)c1`, the “activity change, positive = activation” value is -4.67%.

As for `CCN1C(=O)c2ccccc2Sc2ccc(NC(=O)Nc3ccccc3OC)cc21`, the “activity change, positive = activation” value was -26.7%.

As for `CC1=C(C(=O)Nc2ccc(Cl)cc2)C(c2ccccc2C)n2ncc(C(=O)Nc3ccc(C)cc3)c2N1` (stereo not given), the “activity change, positive = activation” value was -22.7%.

As to `CCN(C(=O)c1oc2ccc(S(=O)(=O)N3CCCCCC3)cc2c1C)c1ccccc1`, the “activity change, positive = activation” value is -19.3%.

In the case of `CCOc1ccc(NC(=O)CN(c2ccc(Cl)cc2C)S(=O)(=O)c2ccccc2)cc1`, the “activity change, positive = activation” value was -35.9%.

In the case of `COc1cccc(N2CCN(C(=O)c3ccc4nc(N5CCC(C)CC5)sc4c3)CC2)c1`, the “activity change, positive = activation” value was -71.7%.

Take `CCOc1ccccc1C(=O)Nc1ccc2nc3c(c(Nc4ccc(OC)c(OC)c4)c2c1)CCCC3`: the “activity change, positive = activation” value was -19.5%.

As for `COc1ccc(-c2noc(Cn3c(=O)c4ccccc4n(CC(=O)Nc4cccc(C(F)(F)F)c4)c3=O)n2)cc1`, the “activity change, positive = activation” value is -22.2%.

`Cc1cccc(NC(c2cccc(Cl)c2)c2ccc3cccnc3c2O)n1` (stereo not given): the “activity change, positive = activation” value is -37.3%.

For `CCN1C(=O)c2ccccc2Sc2ccc(NC(=O)Nc3ccc(Br)c(C)c3)cc21`, the “activity change, positive = activation” value was -81.9%.

(Values after PubChem BioAssay AID1508622 (National Center for Advancing Translational Sciences (NCATS), 2021).)
